# Test results: the supplement of paper PMC8728848
# The full list was thinned out, with the strongest signals kept by preference.
# Key:
# Experiment in all cases: glycan array binding signal (z-score within array); higher = stronger binding
# Conditions in all cases: glycan notation: IUPAC condensed, linker removed
# [1] = molecular target: Gal(b1-4)GlcNAc(b1-3)Gal(b1-4)GlcNAc(b1-3)Gal(b1-4)GlcNAc(b1-3)Gal(b1-4)GlcNAc(b1-3)Gal(b1-4)GlcNAc(b1-3)Gal(b1-4)GlcNAc(b1-2)Man(a1-3)[Gal(b1-4)GlcNAc(b1-3)Gal(b1-4)GlcNAc(b1-3)Gal(b1-4)GlcNAc(b1-3)Gal(b1-4)GlcNAc(b1-3)Gal(b1-4)GlcNAc(b1-3)Gal(b1-4)GlcNAc(b1-2)Man(a1-6)]Man(b1-4)GlcNAc(b1-4)GlcNAc
# How it was run: (§1)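 Glycan array data were curated from 3228 arrays in the Consortium for Functional Glycomics database and kept only where the protein sequence was available. Glycan names were converted to IUPAC-condensed notation, and columns mapping to the same glycan were averaged. The binding signal is a within-array Z-score, averaged across arrays of the same protein sequence at different concentrations or buffers and across linkers. Negative Z-scores can be read as non-binding.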
# Gal(b1-6)Gal = molecular target: Gal(b1-6)Gal
# How it was run: as §1
# Gal3S(b1-3)GlcNAc = molecular target: Gal3S(b1-3)GlcNAc
# How it was run: as §1
# [2] = molecular target: Gal3S(b1-4)[Fuc(a1-3)]GlcNAc6S
# How it was run: as §1
# Gal6S(b1-3)GlcNAc = molecular target: Gal6S(b1-3)GlcNAc
# How it was run: as §1
# Gal6S(b1-4)Glc6S = molecular target: Gal6S(b1-4)Glc6S
# How it was run: as §1
# [3] = molecular target: GlcNAc(a1-3)Gal(b1-4)GlcNAc
# How it was run: as §1
# [4] = molecular target: GlcNAc(b1-2)Gal(b1-3)GalNAc
# How it was run: as §1
# [5] = molecular target: GlcNAc(b1-2)Man(a1-3)[GlcNAc(b1-4)][GlcNAc(b1-2)Man(a1-6)]Man(b1-4)GlcNAc(b1-4)GlcNAc
# How it was run: as §1
# GlcNAc(b1-3)Gal = molecular target: GlcNAc(b1-3)Gal
# How it was run: as §1
# [6] = molecular target: GlcNAc(b1-4)GlcNAc(b1-4)GlcNAc(b1-4)GlcNAc(b1-4)GlcNAc
# How it was run: as §1
# [7] = molecular target: Man(a1-2)Man(a1-6)[Man(a1-3)]Man(a1-6)[Man(a1-2)Man(a1-2)Man(a1-3)]Man(b1-4)GlcNAc(b1-4)GlcNAc
# How it was run: as §1
# [8] = molecular target: Man(a1-3)[Man(a1-6)]Man(a1-6)[Man(a1-3)]Man(b1-4)GlcNAc(b1-4)GlcNAc
# How it was run: as §1
# [9] = molecular target: Neu5Ac(a2-3)Gal(b1-3)GalNAc6S
# How it was run: as §1
# [10] = molecular target: Neu5Ac(a2-3)Gal(b1-3)GlcNAc(b1-3)Gal(b1-3)GlcNAc
# How it was run: as §1
# [11] = molecular target: Neu5Ac(a2-3)Gal(b1-3)[Neu5Ac(a2-6)]GalNAc
# How it was run: as §1
# [12] = molecular target: Neu5Ac(a2-3)Gal(b1-4)GlcNAc(b1-6)[Neu5Ac(a2-3)Gal(b1-3)]GalNAc
# How it was run: as §1
# [13] = molecular target: Neu5Ac(a2-3)Gal(b1-4)[Fuc(a1-3)]GlcNAc(b1-3)Gal
# How it was run: as §1
# [14] = molecular target: Neu5Ac(a2-6)Gal(b1-4)GlcNAc(b1-2)[Neu5Ac(a2-6)Gal(b1-4)GlcNAc(b1-6)]Man(a1-6)[Neu5Ac(a2-6)Gal(b1-4)GlcNAc(b1-2)Man(a1-3)][GlcNAc(b1-4)]Man(b1-4)GlcNAc(b1-4)GlcNAc
# How it was run: as §1
# [15] = molecular target: Neu5Ac(a2-6)Gal(b1-4)GlcNAc(b1-3)Gal(b1-4)GlcNAc(b1-3)[Neu5Ac(a2-6)Gal(b1-4)GlcNAc(b1-3)Gal(b1-4)GlcNAc(b1-6)]GalNAc
# How it was run: as §1
# [16] = molecular target: Neu5Ac(a2-6)GlcNAc(b1-4)GlcNAc
# How it was run: as §1
# [17] = molecular target: Neu5Ac(a2-8)Neu5Ac(a2-3)[GalNAc(b1-4)]Gal(b1-4)Glc
# How it was run: as §1
binder,measurement,setting,value
rCnSL-A (Clitocybe nebularis) (protein) VNPNLPGPNDVFVGFRGTNNIVGAIYEKDGIKDTPLNNGADAEMGPGSYITDGLFTARIFASGSAGNNPGTTATVCKIYASGVQWRGAPKGYIPVAYFGNGPTAEQRRQTYLRTLGLPGTAIRFGNLNTNPGQGPTAPRQMVVPPGPLRSLLKASCFPAADTRLPQTLHYFEKRVDWNIITAADSQTWGH,glycan array binding signal (z-score),[1],7.72
same,glycan array binding signal (z-score),Gal(b1-6)Gal,-0.201
same,glycan array binding signal (z-score),Gal3S(b1-3)GlcNAc,-0.252
same,glycan array binding signal (z-score),[2],-0.25
same,glycan array binding signal (z-score),Gal6S(b1-3)GlcNAc,-0.309
same,glycan array binding signal (z-score),Gal6S(b1-4)Glc6S,-0.241
same,glycan array binding signal (z-score),[3],-0.253
same,glycan array binding signal (z-score),[4],-0.27
same,glycan array binding signal (z-score),[5],-0.223
same,glycan array binding signal (z-score),GlcNAc(b1-3)Gal,-0.22
same,glycan array binding signal (z-score),[6],-0.217
same,glycan array binding signal (z-score),[7],-0.138
same,glycan array binding signal (z-score),[8],-0.237
same,glycan array binding signal (z-score),[9],-0.234
same,glycan array binding signal (z-score),[10],-0.25
same,glycan array binding signal (z-score),[11],-0.305
same,glycan array binding signal (z-score),[12],-0.165
same,glycan array binding signal (z-score),[13],-0.229
same,glycan array binding signal (z-score),[14],-0.269
same,glycan array binding signal (z-score),[15],0.406
same,glycan array binding signal (z-score),[16],-0.287
same,glycan array binding signal (z-score),[17],-0.246
